Measured values reported in the supplement of paper PMC7411054.
Where a name gives a salt, the structure may show the parent alone.

Tests used:
Settings in all cases: treatment time: 24 h
A549-ACTB-RAB5A [1] = experiment: lowest phenotypically active concentration; higher = less potent
In short: (§1)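 Fifteen gene-edited A549, HepG2 and WPMY1 reporter lines (BFP segmentation plus GFP and RFP/FusionRed markers) were treated at 0.3, 1, 3 or 9 µM for 24 h, four wells each, then imaged live. Live-cell features per well were normalised to DMSO control wells. Deviation required ≥3 of 4 wells beyond the 95th percentile of DMSO Euclidean distances, and reproducibility required median replicate Pearson correlation above the 95th percentile of non-replicates. Phenotypic activity needed both criteria.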

A549-CANX-COX4 [2] = experiment: as above
In short: as §1

A549-GM130-SQSTM1 [3] = experiment: as above
In short: as §1

A549-TP53BP1-CLTA [4] = experiment: as above
In short: as §1

A549-TUBA1B-RELA [5] = experiment: as above
In short: as §1

A549-ACTB-RAB5A [6] = experiment: phenotypically active (imaging signature differs from DMSO and reproducible) at any of 0.3-9 uM (binary (1 = active, 0 = inactive)); higher = active
In short: as §1

A549-CANX-COX4 [7] = experiment: as above
In short: as §1

A549-GM130-SQSTM1 [8] = experiment: as above
In short: as §1

A549-TP53BP1-CLTA [9] = experiment: as above
In short: as §1

A549-TUBA1B-RELA [10] = experiment: as above
In short: as §1

HepG2-ACTB-RAB5A = experiment: as above
In short: as §1

HepG2-CANX-COX4 = experiment: as above
In short: as §1

HepG2-GM130-SQSTM1 = experiment: as above
In short: as §1

HepG2-TP53BP1-CLTA = experiment: as above
In short: as §1

HepG2-TUBA1B-RELA = experiment: as above
In short: as §1

WPMY1-ACTB-RAB5A = experiment: as above
In short: as §1

WPMY1-CANX-COX4 = experiment: as above
In short: as §1

WPMY1-GM130-SQSTM1 = experiment: as above
In short: as §1

WPMY1-TP53BP1-CLTA = experiment: as above
In short: as §1

WPMY1-TUBA1B-RELA = experiment: as above
In short: as §1

Row | Structure (SMILES) | lowest phenotypically active concentration (A549-ACTB-RAB5A [1]) [µM] | lowest phenotypically active concentration (A549-CANX-COX4 [2]) [µM] | lowest phenotypically active concentration (A549-GM130-SQSTM1 [3]) [µM] | lowest phenotypically active concentration (A549-TP53BP1-CLTA [4]) [µM] | lowest phenotypically active concentration (A549-TUBA1B-RELA [5]) [µM] | phenotypically active (A549-ACTB-RAB5A [6]) | phenotypically active (A549-CANX-COX4 [7]) | phenotypically active (A549-GM130-SQSTM1 [8]) | phenotypically active (A549-TP53BP1-CLTA [9]) | phenotypically active (A549-TUBA1B-RELA [10]) | phenotypically active (HepG2-ACTB-RAB5A) | phenotypically active (HepG2-CANX-COX4) | phenotypically active (HepG2-GM130-SQSTM1) | phenotypically active (HepG2-TP53BP1-CLTA) | phenotypically active (HepG2-TUBA1B-RELA) | phenotypically active (WPMY1-ACTB-RAB5A) | phenotypically active (WPMY1-CANX-COX4) | phenotypically active (WPMY1-GM130-SQSTM1) | phenotypically active (WPMY1-TP53BP1-CLTA) | phenotypically active (WPMY1-TUBA1B-RELA)
1 | CCCCc1oc2ccccc2c1C(=O)c1cc(I)c(OCCN(CC)CC)c(I)c1 [amiodarone] | 3 | 9 | 9 | 9 | 3 | 1 (active) | 1 (active) | 1 (active) | 1 (active) | 1 (active) | 1 (active) | 1 (active) | 1 (active) | 1 (active) | 1 (active) | 1 (active) | 1 (active) | 1 (active) | 1 (active) | 1 (active)
2 | C[C@@H](Oc1cc(-n2cnc3ccc(CN4CCN(C)CC4)cc32)sc1C(N)=O)c1ccccc1C(F)(F)F | ≤ 0.3 | ≤ 0.3 | ≤ 0.3 | ≤ 0.3 | ≤ 0.3 | 1 (active) | 1 (active) | 1 (active) | 1 (active) | 1 (active) | 1 (active) | 1 (active) | 1 (active) | 1 (active) | 1 (active) | 1 (active) | 1 (active) | 1 (active) | 1 (active) | 1 (active)
3 | Cn1cc(-c2[nH]c3cc(NC(=O)[C@H](N)C4CCCCC4)cc4c3c2C=NNC4=O)cn1 | 9 | 9 | 9 | 3 | 9 | 1 (active) | 1 (active) | 1 (active) | 1 (active) | 1 (active) | 1 (active) | 1 (active) | 1 (active) | 1 (active) | 1 (active) | 1 (active) | 1 (active) | 1 (active) | 1 (active) | 1 (active)
4 | Oc1cccc(Nc2ccnc3cc(-c4cccc(CN5CCOCC5)c4)sc23)c1 [LCB 03-0110 dihydrochloride] | 1 | 3 | 1 | 3 | 1 | 1 (active) | 1 (active) | 1 (active) | 1 (active) | 1 (active) | 1 (active) | 1 (active) | 1 (active) | 1 (active) | 1 (active) | 1 (active) | 1 (active) | 1 (active) | 1 (active) | 1 (active)
5 | O=C(CCCCCCC(=O)Nc1ccccc1)NO | ≤ 0.3 | 1 | 1 | 1 | 1 | 1 (active) | 1 (active) | 1 (active) | 1 (active) | 1 (active) | 1 (active) | 1 (active) | 1 (active) | 1 (active) | 1 (active) | 1 (active) | 1 (active) | 1 (active) | 1 (active) | 1 (active)
6 | CC(C)NCCCn1c(Sc2cc3c(cc2I)OCO3)nc2c(N)ncnc21 | ≤ 0.3 | ≤ 0.3 | ≤ 0.3 | ≤ 0.3 | ≤ 0.3 | 1 (active) | 1 (active) | 1 (active) | 1 (active) | 1 (active) | 1 (active) | 1 (active) | 1 (active) | 1 (active) | 1 (active) | 1 (active) | 1 (active) | 1 (active) | 1 (active) | 1 (active)
7 | Cc1c(CN2CCN(C(=O)[C@H](C)O)CC2)sc2c(N3CCOCC3)nc(-c3cnc(N)nc3)nc12 | ≤ 0.3 | ≤ 0.3 | ≤ 0.3 | ≤ 0.3 | ≤ 0.3 | 1 (active) | 1 (active) | 1 (active) | 1 (active) | 1 (active) | 1 (active) | 1 (active) | 1 (active) | 1 (active) | 1 (active) | 1 (active) | 1 (active) | 1 (active) | 1 (active) | 1 (active)
8 | Cc1cc(Nc2nc(N[C@@H](C)c3ncc(F)cn3)ncc2Cl)n[nH]1 | 3 | 3 | 3 | 3 | 1 | 1 (active) | 1 (active) | 1 (active) | 1 (active) | 1 (active) | 1 (active) | 1 (active) | 1 (active) | 1 (active) | 1 (active) | 1 (active) | 1 (active) | 1 (active) | 1 (active) | 1 (active)
9 | Clc1ccc(N/N=C(\c2ccccc2)c2ccccn2)nc1 | 1 | 3 | ≤ 0.3 | 3 | ≤ 0.3 | 1 (active) | 1 (active) | 1 (active) | 1 (active) | 1 (active) | 1 (active) | 1 (active) | 1 (active) | 1 (active) | 1 (active) | 1 (active) | 1 (active) | 1 (active) | 1 (active) | 1 (active)
10 | O=C1c2c(O)ccc(O)c2C(=O)c2c(NCCNCCO)ccc(NCCNCCO)c21 [mitoxantrone] | ≤ 0.3 | ≤ 0.3 | ≤ 0.3 | ≤ 0.3 | ≤ 0.3 | 1 (active) | 1 (active) | 1 (active) | 1 (active) | 1 (active) | 1 (active) | 1 (active) | 1 (active) | 1 (active) | 1 (active) | 1 (active) | 1 (active) | 1 (active) | 1 (active) | 1 (active)
11 | CN[C@H]1CC[C@@H](c2ccc(Cl)c(Cl)c2)c2ccccc21 [sertraline] | 1 | 9 | 3 | 9 | 1 | 1 (active) | 1 (active) | 1 (active) | 1 (active) | 1 (active) | 1 (active) | 1 (active) | 1 (active) | 1 (active) | 1 (active) | 1 (active) | 1 (active) | 1 (active) | 1 (active) | 1 (active)
